Compounds with a hit are over-represented: about 2.4% of the library has one in this group of screens.
D2 PAM-1: positive allosteric modulators of human D2 dopamine receptor; P14416; HEK293 T-REx D2, calcium flux, EC20 dopamine potentiation; potentiation, % at 10 µM; actives 0.34% (n = 340,000);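 active means potentiation over 3 SD above the plate norm, cut at about 30% in these data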; further: 0% is about no effect
Target sequence (P14416 whole entry, looked up): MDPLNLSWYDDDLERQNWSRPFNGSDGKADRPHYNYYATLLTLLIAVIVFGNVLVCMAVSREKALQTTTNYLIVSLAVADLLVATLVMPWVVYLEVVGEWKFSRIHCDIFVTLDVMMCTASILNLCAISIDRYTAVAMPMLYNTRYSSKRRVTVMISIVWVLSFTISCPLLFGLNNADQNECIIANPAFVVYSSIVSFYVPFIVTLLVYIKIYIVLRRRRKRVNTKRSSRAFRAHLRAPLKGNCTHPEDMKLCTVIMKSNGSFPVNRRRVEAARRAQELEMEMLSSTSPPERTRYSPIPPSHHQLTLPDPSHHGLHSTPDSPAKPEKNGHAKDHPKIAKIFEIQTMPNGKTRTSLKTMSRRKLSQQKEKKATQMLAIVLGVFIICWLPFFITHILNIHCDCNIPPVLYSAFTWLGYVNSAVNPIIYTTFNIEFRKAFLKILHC
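Potentiation of an EC20 dopamine calcium response measured kinetically over 180 s, after a preceding 180 s compound-only read flagging agonists. Cells: inducible Hek293 Trex D2 line, 4000/well, cultured overnight at 30 C before dye loading.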
D2 ag-1: agonists of human D2 dopamine receptor; P14416; actives 0.53% (n = 340,000); AID 485358; HEK293 T-REx D2 cells, calcium flux agonist mode; activation, % at 2 µM;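 active means activation over 3 SD above normal in the single-dose calcium agonist read, cut at about 30% in these data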; further: 0% is about no effect
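Tetracycline-induced HEK293 Trex cells with D2 receptor force-coupled to calcium signaling, plated overnight at 30 C and loaded with no-wash calcium dye. Calcium flux read kinetically for 180 s after compound addition; responses flag agonists.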
D2 antag: D2 dopamine receptor (human) antagonism; P14416; HEK293 TREx D2 cells, calcium flux, dopamine EC80; inhibition, % at 10 µM; actives 2% (n = 340,000); AID 485344; in the data active means inhibition above about 30%; inactive means below that, where a call was filed; further: 0% is about no effect
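Inhibition of EC80 dopamine-driven calcium flux, recorded kinetically, defines activity here; cells are a tetracycline-induced HEK293 T-REx line expressing force-coupled D2.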
D2 ag-2: human D2 receptor agonism in beta-arrestin assay | DiscoveRx PathHunter D2 beta-arrestin, luminescence, 90 min; 100% = 57 uM dopamine signal | activation, % (no concentration beside the values) | actives 0.084% (n = 360,000); in the data active means activation above about 40%; inconclusive means between about 15% and that limit
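DiscoveRx PathHunter D2 beta-arrestin cells (2,100/well) attached overnight, then compound-stimulated 90 min at 37 C in HBSS/10 mM HEPES/0.1% Tween-20 buffer; beta-galactosidase complementation read by luminescence after 1 h at ambient temperature. Dopamine 57 uM final (EC100) as control.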
D2 PAM-2: human D2 receptor positive allosteric modulation. DiscoveRx D2 beta-arrestin cells, luminescence, 90 min; 100% = 57 uM dopamine signal. potentiation, % (no concentration beside the values). actives 0.23% (n = 360,000). P14416; in the data active means potentiation above about 50%; inconclusive means mostly about 30% to 49%
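PathHunter D2 cells, attached overnight at 37 deg C, received compound in DMSO plus dopamine at EC20 (50 nM final) for 90 min at 37 deg C. Beta-arrestin recruitment was read as luminescence after 1 h with detection reagent at ambient temperature.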
* hit, by the source's call; ? = inconclusive; . = no result given.

SMILES	D2 PAM-1	D2 ag-1	D2 antag	D2 ag-2	D2 PAM-2
Cc1ccc(S(=O)(=O)Nc2c(O)ccc3ccccc23)cc1	.	.	.	56*	8
COc1ccc(OC)c(-c2nc(C(=O)NC3CCN(Cc4ccccc4)CC3)cc3c2[nH]c2ccccc23)c1	-24	0	81*	-4	-97
CC1=CC(C)(C)Nc2ccc(OC(=O)CCN3C(=O)c4ccccc4C3=O)cc21	1	-1	-1	?	131*
O=C(NCC(c1cccs1)N1CCOCC1)c1ccccc1NS(=O)(=O)c1cc([N+](=O)[O-])ccc1Cl (centres undefined)	12	-1	33*	-2	-8
Cc1cccc(NC(=S)NCC(c2ccccc2)N(C)C)c1 (centres undefined)	.	0	38*	-1	-12
COc1nnc(-c2ccc(N3CCCCC3)c(NC(=O)c3ccccc3)c2)c2ccccc12	1	-1	.	.	.
O=C(O)c1cc(-c2cccs2)nc2ccc(Br)cc12	0	0	34*	.	.
C/C=C/C(=O)N1CC2(CC(c3cccc(NC(=O)CCCCC)c3)=NO2)C[C@H]1C(N)=O (some centres undefined)	-5	-1	3	.	.
CCn1ccc(=O)c2cc3c(cc21)OCO3	-5	0	13	-5	-12
Cc1ccc(C)c(NC(=O)c2cc(C)nc3ccccc23)c1	1	-2	-2	0	13
Cc1ccc(-c2nc(NC(=O)c3ccc(S(=O)(=O)N(CCC#N)CCC#N)cc3)sc2-c2ccccc2)cc1	7	1	2	0	17
COc1ccc(C(CNC(=O)c2cc3ccccc3o2)N2CCCCC2)cc1 (centres undefined)	-20	0	67*	-2	-21
O=C(COC(=O)/C=C/c1cccc(C(F)(F)F)c1)NCc1ccc(F)cc1	6	0	-8	-1	-7
CC1CC(=O)N(CC(=O)Nc2ccc3c(c2)OCO3)c2ccccc2S1 (centres undefined)	7	0	-5	-1	-19
CN1CCN(C(=O)C(=O)Nc2c3c(nn2-c2ccc(F)cc2)CSC3)CC1	11	0	.	.	.
COc1cc(C2CC(=O)Oc3c(C(CCN4CCN(c5ccccc5)CC4)c4ccc(N(C)C)cc4)c(OC)cc(OC)c32)cc(OC)c1OC (centres undefined)	-9	0	-3	15	-15
Clc1ccc(SCCOCCN2CCc3ccccc3C2)cc1	-23	0	50*	-3	-8
CC(=O)c1ccc(OCC(=O)Nc2c(C)nn(-c3ccccc3)c2C)cc1	14	1	9	-6	-11
CCN(CCC(=O)Nc1cc([N+](=O)[O-])ccc1OC)Cc1ccccc1	-25	1	79*	-1	-39
O=C(N/N=C/c1ccc(N2CCOCC2)o1)c1cccc(C(F)(F)F)c1	-2	0	4	-2	1
Cc1c(C(=O)NCCC2=CCCCC2)oc2ccc(S(=O)(=O)N3CCOCC3)cc12	-3	0	5	-1	19
CCOC(=O)N1CCC(N2CCN(S(=O)(=O)CC)CC2)CC1	-3	0	-4	2	-12
CCCCCCN1C=CC(=C/C=C(\C#N)C(=O)OCC)C=C1	3	43*	8	7	-4
CCOCCCN(C)C1CCN(C(=O)c2oc3ccccc3c2NC(=O)COc2ccc(F)cc2)CC1	-26	1	50*	-8	-37
COc1ccc(-c2nc3c(C)cc(Br)cn3c2CC(C)(C)C)cc1OC	.	.	.	-7	-10
SMILES	D2 PAM-1	D2 ag-1	D2 antag	D2 ag-2	D2 PAM-2
Cc1cc(C(=O)NCc2ccc3c(c2)OCO3)n(-c2ccccc2)n1	-13	0	-12	0	3
CC1(C)ON(C2CCCCC2)[C@H]2c3nc4ccccc4n3C[C@H]21	1	2	39*	0	0
O=C(Nc1nc(-c2ccc(S(=O)(=O)N3CCOCC3)cc2)cs1)c1ccccc1	33*	-1	1	1	?
O=C(CCC1CCCCC1)NCCN1C2=NC[C@@H](Cc3ccccc3)N2C[C@H]1Cc1ccc(O)cc1	-24	0	51*	-4	-31
CCC(=O)Nc1ccc2c(c1)nc(CCN1CCCCC1)n2C	-2	1	-3	-7	-17
COc1ccc(C(C)(C)C)cc1NC(=O)CCc1c(C)noc1C	9	-1	63*	-4	-5
CC(=O)Nc1cccc(C(=O)/C=C/c2ccc(N(C)C)cc2)c1	-3	86*	35*	6	?
COc1cc(OC)cc(N2CCN(S(=O)(=O)c3ccc(-n4cnnn4)cc3)CC2)c1	19	0	46*	-5	-1
O=C(NC1CC2CCCC(C1)N2Cc1ccccc1)c1cccc(Cl)c1 (centres undefined)	-38	-1	90*	0	-16
O=C(NCC1CCCO1)c1ccccc1-c1nc(-c2ccc(Cl)cc2)no1 (centres undefined)	-1	0	7	-5	-5
CCCCn1c(CNC(=O)C23CC4CC(CC(C4)C2)C3)nnc1SCC(=O)Nc1nnc(C)s1	-4	0	6	-3	-4
COc1ccc(NC(C)=O)cc1NC(=O)CSc1nnc(-c2cccnc2)n1C	-1	-1	6	-1	-10
Cn1c(=O)c2c(nc(N3CCCCC3)n2C)n(C)c1=O	30*	-1	-10	1	4
CC(C)NC(=O)CN(Cc1ccc2c(c1)OCO2)C(=O)CCC(=O)Nc1ccccn1	9	0	43*	-1	1
O=C(O)c1ccc(NC(=O)C2C3CCC(C3)C2C(=O)O)cc1 (centres undefined)	1	0	-8	-2	4
COC(=O)c1c(NC(=O)CN2C(=O)NC3(CCC(C)CC3)C2=O)sc2c1CCC2 (centres undefined)	-16	0	-13	2	-1
CC(=O)Nc1ccc(S(=O)(=O)N2CCc3c(Cl)cccc3C2)cc1	-7	2	-10	7	3
COc1cccc(NS(=O)(=O)c2ccc(Br)s2)c1	8	0	34*	0	-8
Cc1noc(C)c1C(=O)OC(C)C(=O)N1CCc2ccccc21 (centres undefined)	11	0	-14	-5	-6
O=C(CSc1ccc2ccccc2c1)NCCc1ccc(O)c(O)c1	-18	32*	51*	100*	?
CCN(CC)C(=O)Cn1cc(S(=O)(=O)CC(=O)Nc2ccc3c(c2)OCCO3)c2ccccc21	-1	1	-3	1	-2
O=C(CCN1CCN(c2ccc(Cl)cc2)CC1)Nc1ccccc1F	-22	27	36*	-2	-24
CN(CCN1CCc2ccccc2C1)Cc1nc(-c2ccc3c(c2)OCO3)no1	-22	0	44*	4	-15
